Data published in the supplement of paper PMC8975748.
Structures can show the parent of a compound that is named as a salt. ± gives the standard deviation of the averaged measurements.

Tests used:
[1] = tested on: Saccharomyces cerevisiae BY4741 SeMeCo community; experiment: mean cell size (pixel area) (pixels); higher = larger cells; settings: 10 µM; 24 h; SM minimal medium
Outline: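 Mean cell pixel area per well was measured in a four-plasmid fluorescent community of Saccharomyces cerevisiae BY4741, where every plasmid complements one auxotrophy and carries a fluorescent marker. Cells from an overnight preculture at OD600 = 1.0 were diluted to OD600 = 0.3 and dispensed at 70 µl into 384-well plates acoustically predosed with drug to a final 10 µM in SM medium. Incubation lasted 24 h, followed by paraformaldehyde fixation, automated confocal imaging and analysis in Harmony. Reported figures are averaged over 3 replicates. Same SeMeCo high-content imaging drug screen: Selleck FDA-approved drugs at 10 µM, 24 h in SM medium, 384-well plates, 3 replicates.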

[2] = tested on: Saccharomyces cerevisiae BY4741 SeMeCo community; experiment: z-score of prototroph abundance vs DMSO median; higher = larger share of this subpopulation than in DMSO controls; settings: 10 µM; 24 h; SM minimal medium; subpopulation (auxotrophy): Prototroph
Outline: (§1)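 Scoring was based on each subpopulation's abundance, expressed as a z-score against the vehicle-well median. A Saccharomyces cerevisiae BY4741 community with four plasmids, each restoring one auxotrophy and encoding a distinct fluorescent protein, was pre-grown overnight to OD600 1.0, diluted to 0.3, and added at 70 µl to 384-well plates acoustically predosed with library drugs (10 µM final). It then grew 24 h in minimal SM medium before paraformaldehyde fixation and automated confocal microscopy, with single-auxotroph fluorescent strains setting thresholds and autofluorescence correction.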

[3] = tested on: Saccharomyces cerevisiae BY4741 SeMeCo community; experiment: z-score of subpopulation abundance vs DMSO median, subpopulation auxotrophic for M; higher = larger share of this subpopulation than in DMSO controls; settings: 10 µM; 24 h; SM minimal medium; subpopulation (auxotrophy): M
Outline: as §1

[4] = tested on: Saccharomyces cerevisiae BY4741 SeMeCo community; experiment: z-score of subpopulation abundance vs DMSO median, subpopulation auxotrophic for L; higher = larger share of this subpopulation than in DMSO controls; settings: 10 µM; 24 h; SM minimal medium; subpopulation (auxotrophy): L
Outline: as §1

[5] = tested on: Saccharomyces cerevisiae BY4741 SeMeCo community; experiment: z-score of subpopulation abundance vs DMSO median, subpopulation auxotrophic for U; higher = larger share of this subpopulation than in DMSO controls; settings: 10 µM; 24 h; SM minimal medium; subpopulation (auxotrophy): U
Outline: as §1

[6] = tested on: Saccharomyces cerevisiae BY4741 SeMeCo community; experiment: z-score of subpopulation abundance vs DMSO median, subpopulation auxotrophic for H; higher = larger share of this subpopulation than in DMSO controls; settings: 10 µM; 24 h; SM minimal medium; subpopulation (auxotrophy): H
Outline: as §1

[7] = tested on: Saccharomyces cerevisiae BY4741 SeMeCo community; experiment: z-score of subpopulation abundance vs DMSO median, subpopulation auxotrophic for LU; higher = larger share of this subpopulation than in DMSO controls; settings: 10 µM; 24 h; SM minimal medium; subpopulation (auxotrophy): LU
Outline: as §1

[8] = tested on: Saccharomyces cerevisiae BY4741 SeMeCo community; experiment: z-score of subpopulation abundance vs DMSO median, subpopulation auxotrophic for LM; higher = larger share of this subpopulation than in DMSO controls; settings: 10 µM; 24 h; SM minimal medium; subpopulation (auxotrophy): LM
Outline: as §1

[9] = tested on: Saccharomyces cerevisiae BY4741 SeMeCo community; experiment: z-score of subpopulation abundance vs DMSO median, subpopulation auxotrophic for HM; higher = larger share of this subpopulation than in DMSO controls; settings: 10 µM; 24 h; SM minimal medium; subpopulation (auxotrophy): HM
Outline: as §1

[10] = tested on: Saccharomyces cerevisiae BY4741 SeMeCo community; experiment: z-score of subpopulation abundance vs DMSO median, subpopulation auxotrophic for UM; higher = larger share of this subpopulation than in DMSO controls; settings: 10 µM; 24 h; SM minimal medium; subpopulation (auxotrophy): UM
Outline: as §1

[11] = tested on: Saccharomyces cerevisiae BY4741 SeMeCo community; experiment: z-score of subpopulation abundance vs DMSO median, subpopulation auxotrophic for HLU; higher = larger share of this subpopulation than in DMSO controls; settings: 10 µM; 24 h; SM minimal medium; subpopulation (auxotrophy): HLU
Outline: as §1

[12] = tested on: Saccharomyces cerevisiae BY4741 SeMeCo community; experiment: z-score of subpopulation abundance vs DMSO median, subpopulation auxotrophic for HUM; higher = larger share of this subpopulation than in DMSO controls; settings: 10 µM; 24 h; SM minimal medium; subpopulation (auxotrophy): HUM
Outline: as §1

[13] = tested on: Saccharomyces cerevisiae BY4741 SeMeCo community; experiment: z-score of subpopulation abundance vs DMSO median, subpopulation auxotrophic for LUM; higher = larger share of this subpopulation than in DMSO controls; settings: 10 µM; 24 h; SM minimal medium; subpopulation (auxotrophy): LUM
Outline: as §1

[14] = tested on: Saccharomyces cerevisiae BY4741 SeMeCo community; experiment: z-score of subpopulation abundance vs DMSO median, subpopulation auxotrophic for HLUM; higher = larger share of this subpopulation than in DMSO controls; settings: 10 µM; 24 h; SM minimal medium; subpopulation (auxotrophy): HLUM
Outline: as §1

[15] = tested on: Saccharomyces cerevisiae BY4741 SeMeCo community; experiment: z-score of subpopulation abundance vs DMSO median, subpopulation auxotrophic for HU; higher = larger share of this subpopulation than in DMSO controls; settings: 10 µM; 24 h; SM minimal medium; subpopulation (auxotrophy): HU
Outline: as §1

[16] = tested on: Saccharomyces cerevisiae BY4741 SeMeCo community; experiment: z-score of subpopulation abundance vs DMSO median, subpopulation auxotrophic for HL; higher = larger share of this subpopulation than in DMSO controls; settings: 10 µM; 24 h; SM minimal medium; subpopulation (auxotrophy): HL
Outline: as §1

Structure (SMILES)	mean cell size [1]	z-score of prototroph abundance [2]	z-score of subpopulation abundance [3]	z-score of subpopulation abundance [4]	z-score of subpopulation abundance [5]	z-score of subpopulation abundance [6]	z-score of subpopulation abundance [7]	z-score of subpopulation abundance [8]	z-score of subpopulation abundance [9]	z-score of subpopulation abundance [10]	z-score of subpopulation abundance [11]	z-score of subpopulation abundance [12]	z-score of subpopulation abundance [13]	z-score of subpopulation abundance [14]	z-score of subpopulation abundance [15]	z-score of subpopulation abundance [16]
CCOC(=O)C1=C(C)NC(C)=C(C(=O)OC)C1c1cccc([N+](=O)[O-])c1 (centres undefined) [Nitrendipine]	12.5 ± 0.13	0.18	-0.21	-1.96	1.29	-0.06	-0.48	-1.23	-0.08	0.62	-0.48	0.52	-1.36	-1.04	–	–
Fc1ccc([C@@H]2CCNC[C@H]2COc2ccc3c(c2)OCO3)cc1 [Paroxetine mesylate]	12.1 ± 0.27	0.14	-0.51	0.03	0.96	-0.34	0.46	–	-0.77	0.67	0	-0.17	-0.39	-0.05	-0.22	-0.67
CCn1cc(C(=O)O)c(=O)c2cnc(N3CCNCC3)nc21 [Pipemidic acid]	–	-0.62	0.72	-0.32	0.77	-1.07	0.45	0.15	0.81	0.86	-0.49	0.55	0.73	0.28	-0.06	0.01
CO[C@H]1C[C@@H]2CC[C@@H](C)[C@@](O)(O2)C(=O)C(=O)N2CCCC[C@H]2C(=O)O[C@H]([C@H](C)C[C@@H]2CC[C@@H](OC(=O)C(C)(CO)CO)[C@H](OC)C2)CC(=O)[C@H](C)/C=C(\C)[C@@H](O)[C@@H](OC)C(=O)[C@H](C)C[C@H](C)/C=C/C=C/C=C/1C	14.17 ± 0.036	-18.4	-1.76	-0.9	–	13.5	4.31	5.51	–	11.2	28	28.7	–	–	–	15.9
Cc1ncc([N+](=O)[O-])n1CC(O)CCl (centres undefined) [Ornidazole]	12.5 ± 0.26	0.34	1.05	0	-0.47	-0.77	-0.8	0.41	–	-0.4	-0.38	0.44	-0.87	0.77	-0.37	0.53
CO[C@@]1(NC(=O)Cc2cccs2)C(=O)N2C(C(=O)O)=C(COC(N)=O)CS[C@@H]21 [Cefoxitin sodium]	12.5 ± 0.3	1.38	-0.16	-1.28	-0.18	-0.25	-0.8	-1.09	0.04	-0.63	-1.19	-1.19	-0.95	–	-0.94	–
COC(=O)Nc1nc2cc(C(=O)c3ccccc3)ccc2[nH]1 [Mebendazole]	12.07 ± 0.077	-1.69	-0.56	0.37	1.91	1.06	0.33	1.32	1.02	1.89	-0.05	1.64	0.4	1.44	–	0.26
CN[C@@H]1[C@@H](O)[C@@H](O[C@@H]2[C@@H](O)[C@H](O[C@H]3OC(CN)=CC[C@H]3N)[C@@H](N)C[C@H]2N)OC[C@]1(C)O [Sisomicin sulfate]	12.12 ± 0.053	–	1.6	1.01	0.55	-0.72	0.28	–	0.61	0.74	0.06	0.52	1.13	2.37	0.07	0.51
CO/N=C(/C(=O)N[C@@H]1C(=O)N2C(C(=O)OCOC(=O)C(C)(C)C)=C(C)CS[C@H]12)c1csc(N)n1 [Cefetamet pivoxil hydrochloride]	12.46 ± 0.1	-1.5	0.7	0.83	–	1.26	0.94	0.52	1.3	0.64	1.65	0.8	1.09	0.63	0.78	1.33
CN(C)CC(c1ccc(O)cc1)C1(O)CCCCC1 (centres undefined) [Desvenlafaxine]	12.4 ± 0.27	0.76	-0.95	-0.35	0.57	-0.84	-0.16	–	-1.06	-0.37	-1.12	-0.85	-0.64	–	-0.26	–
C[C@](N)(Cc1ccc(O)c(O)c1)C(=O)O [Methyldopa]	12.3 ± 0.034	0.97	-1.02	-0.9	-0.29	0.34	-0.35	-0.77	-0.81	-0.7	-0.36	-0.27	-1.19	-0.4	-0.06	-0.91
CCCc1nn(C)c2c(=O)[nH]c(-c3cc(S(=O)(=O)N4CCN(C)CC4)ccc3OCC)nc12 [Sildenafil]	11.4 ± 0.3	1.69	-1.17	-1.03	-0.11	-2.48	-0.5	-0.52	-0.93	-0.73	-0.35	-0.61	-0.21	0.26	–	-1.43
Nc1cc(C(Cl)=C(Cl)Cl)c(S(N)(=O)=O)cc1S(N)(=O)=O [Clorsulon]	12.46 ± 0.016	–	-0.33	0.16	0.03	0.76	0.95	-0.35	–	0.16	0.22	0.92	1.09	–	0.32	0.48
CN1CC2c3ccccc3Oc3ccc(Cl)cc3C2C1 (centres undefined) [Asenapine maleate]	12.34 ± 0.11	0.14	-0.45	1.05	-0.5	-0.64	0.61	–	-0.76	-0.2	0.37	0.01	0.42	0.32	-0.59	0.5
CC(C)C(=O)c1c(C(C)C)nn2ccccc12 [Ibudilast]	12.6 ± 0.22	0.24	-0.62	-0.54	–	–	0.04	-0.43	-1.12	1.06	-0.65	-0.38	-0.2	-0.23	0.99	–
O=C(c1ccccc1)c1ccc2n1CCC2C(=O)O (centres undefined) [Ketorolac]	12.6 ± 0.32	0.73	0	-0.04	-0.78	-0.3	-0.64	0.62	-0.76	-1.16	-0.97	-0.93	-0.52	-0.11	-1.29	0.33
